Laboratory results: PubChem BioAssay (EPA / NIEHS)
Values joined by “and” are separate entries in the source; they are usually repeats but may differ in a detail not shown here. Equal entries are not always repeated. The source holds several records for some structures; these can differ, active in one and inactive in another. Active and inactive are the calls of the source. Rule for the calls: active = hit-call score of the fitted dose curve at least 0.9, where 1 is the maximum; inactive = score below 0.9.

Read-out: Macrophage colony-stimulating factor (MCSF), CSF1 (gene 1435)
Experiment: BSK_IMphg_MCSF: BioMAP Diversity Plus: IMphg Assay for Macrophage colony-stimulating factor (MCSF) Biomarker Activity (AID 2284293)
Conditions: primary human endothelial cells with macrophages
Method: BSK_IMphg is a cell-based, multiplexed-readout assay that uses venular endothelial cells and macrophages, a human vascular primary cell, with measurements taken at 24 hours after chemical dosing in a microplate: 96-well plate.BSK_IMphg_MCSF is an assay component measured in the BSK_IMphg assay. It measures M-CSF antibody related to regulation of gene expression using ELISA technology.Data from the assay component BSK_IMphg_MCSF was analyzed at the endpoint, BSK_IMphg_MCSF, in the positive analysis fitting direction relative to DMSO as the negative control and baseline of activity. Using a type of binding reporter, gain or loss-of-signal activity can be used to understand protein changes. To generalize the intended target to other relatable targets, this assay endpoint is annotated to the 'cytokine' intended target family, where the subfamily is 'colony stimulating factor'.
The levels of cell surface (or secreted, indicated by the prefix "s") biomarker endpoints were measured by ELISA. Overt cytotoxicity to cells in confluent adherent cultures (all systems other than the BT system) was assessed by measuring total protein levels using sulforhodamine B (SRB) staining in parallel cultures at the time of biomarker measurements, indicated as SRB endpoints. For proliferation assays for adherent cell types, individual cell types are cultured at sub-confluence and relative cell numbers quantified by SRB staining at time points optimized for each system (48 h: 3C and CASM3C systems; 72 h: BT and HDF3CGF systems; 96 h: SAg system). SRB was performed by staining cells with 0.1% SRB after fixation with 10% TCA and reading wells at 560 nm.Viability and proliferation of PBMC (T cells) was quantified by Alamar Blue reduction for the SAg and BT systems. For PBMC viability (referred to as PBMC Cytotoxicity within the assay endpoint names), cells were plated (75,000/well in a 96-well plate) and then chemical samples added for 1 h before addition of activators, SEB and TSST-1 (20 ng/mL final concentration each). Cells were incubated for 90 h. Then, Alamar Blue (20 uL/well) (Invitrogen, Cat DAL1100) was added for 6 h, and the plates were read with a fluorescence microplate reader at 546/580 nm (excitation/emission). For PBMC proliferation, cells were plated and activated as above but incubated for only 16 h prior to addition of Alamar Blue. Plates were read after 6 h.

| SMILES | outcome | AC50 |
| --- | --- | --- |
| O=C(O)C(F)(F)OC(F)(F)C(F)(F)OC(F)(F)F | inactive |  |
| O=C(O)C(F)(OC(F)(F)C(F)(F)C(F)(F)F)C(F)(F)F (stereo unspecified) | inactive | 220 nM (active) |
| OCC(F)(F)OC(F)(F)C(F)(F)OC(F)(F)C(F)(F)OC(F)(F)CO | inactive | 24700 nM (active) |
| OCC(F)(F)OC(F)(F)C(F)(F)OC(F)(F)CO | inactive |  |
| O=C(O)C(F)(F)C(F)(F)C(=O)O | inactive |  |
| O=C(O)C(F)(F)OC(F)(F)C(F)(F)OC(F)(F)C(=O)O | inactive |  |
| OCC(F)(F)OC(F)(F)C(F)(F)OC(F)(F)C(F)(F)OC(F)(F)F |  | 43 µM (active) and 18.8 µM (active) |
| CC(O)C(F)(F)C(F)(F)F (stereo unspecified) | inactive |  |
| O=S(=O)(F)C(F)(F)C(F)(F)C(F)(F)C(F)(F)C(F)(F)C(F)(F)C(F)(F)C(F)(F)F | inactive |  |
| NC(=O)C(F)(F)C(F)(F)F | inactive |  |
| O=C(O)C=CC(F)(C(F)(F)F)C(F)(F)F | inactive |  |
| C=CC(=O)OCC(F)(F)C(F)F | inactive |  |
| COC(=O)C(F)(F)C(F)(F)OC(F)(C(F)(F)F)C(F)(F)OC(F)=C(F)F (stereo unspecified) | inactive |  |
| FC(F)(F)C(F)(C(F)(F)F)C(F)(F)C(F)(F)CC1CO1 (stereo unspecified) | inactive |  |
